The results in this text go back to PubChem BioAssay (NCI).

Compounds without any hit were thinned out: in the full panel of roughly 83,000, 20% have a hit.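 Compound tested at a single concentration for 48 hours in 96-well plates; a percent growth value below 10 was scored as active.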 Values without a mark were called inactive. Active and inactive are the calls of the source.

The experiment concerns HCT-116 colon. Kind of experiment: NCI-60 one-dose screen, 48 h (100 = growth as untreated, 0 = no growth, -100 = all killed). Conditions: 10 µM unless noted.
As for `O=C1[C@@H]2Cc3c([nH]c4ccccc34)[C@H](c3ccc(Br)cc3)N2C(=O)CN1C1CCN(Cc2c(Cl)cccc2Cl)CC1`, the growth is 78.8%.

Regarding `O=C1/C(=C/C=C/c2ccco2)SC(=S)N1Cc1ccccc1`, the growth was 91%. On to `O=C(COc1ccc(/C=C2\C(=O)Nc3ccc(Cl)cc32)cc1)Nc1ccc(Cl)cc1`, for which the growth is 15.9%. Next, `N#C/C(=N\Nc1ccc(F)cc1)C(=O)Nc1cc(-c2ccccc2)nn1-c1ccccc1`: 7.78% (active); `Clc1ccc2c(N/N=C/c3c[nH]c4ccccc34)ccnc2c1`: -91.9% (active). Next, `CN1CCN(Cc2ccc(NC(=O)c3cncc(C#Cc4cnc5ccc(NCCO)nn45)c3)cc2C(F)(F)F)CC1`: 0.878% (active). Next, `C#CCOc1ccc(/C=N/Nc2nc(-c3ccc(OC)cc3)cs2)cc1`: 71.4%; `Cc1ccc(/C(N)=N/C(N)=N/c2nc3ccccc3s2)cc1`: 86%; `CC(=O)Nc1cc(N2CCOCC2)c2nc(NC(=O)c3[nH]c(C)c(Cl)c3Cl)sc2c1`: 68.5%.

For the compound `CN(C)c1ccc(/C=N/Nc2nc(N/N=C/c3ccc(N(C)C)cc3)nc(N3CCCCC3)n2)cc1`, the growth was 14.9%.

`N#Cc1c(-c2cccs2)cc(-c2cnccn2)nc1SCC(=O)N/N=C/c1ccc(Cl)cc1`: the growth was 57.8%.

For the compound `COc1ccc(OC)c(NC(=O)CCCCCCNC(=O)C(O)(O)C(F)(F)F)c1`, the growth is 7.1% (active).

On to `C/C(=N/N)c1nnn(-c2ccc(Br)cc2)c1C`, for which the growth was 103%. Next, `CC(C)NC(=O)c1cc(-c2ccc(NC(=O)Nc3ccc(F)c(C(F)(F)F)c3)cc2)nc2cccnc12`: 81.9%.
